From PubChem BioAssay (NCATS)
“And” between values parts separate entries of the source, which are not always exact repeats. Equal values may be shown once. Results filed as inconclusive are left out. Some structures have more than one record in an assay (separate samples or runs), and their calls can disagree. The source made the active and inactive calls. Unless noted, calls follow the shape of the dose curve; as a rule, active = well fitted curve in the direction sought with a large enough effect; inconclusive = small, poorly fitted or top-dose-only effect, or another doubt; inactive = no such curve, though single readings can be large; an effect the other way counts as inactive or inconclusive.

Legend:
[1] = molecular target: Glucocorticoid receptor (Homo sapiens) (UniProt P04150); assay: GR-GFP Redistribution (AID 450;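 active = compounds whose dose series gives a full or clear partial fitted curve of increased nuclear translocation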; also: potency is read from the fitted curve at half-maximal effect); conditions: U2OS GR-GFP nuclear translocation, laser cytometry, 2 h
Sequence of Glucocorticoid receptor (Homo sapiens) (P04150 whole entry, looked up, the tested form may be a part): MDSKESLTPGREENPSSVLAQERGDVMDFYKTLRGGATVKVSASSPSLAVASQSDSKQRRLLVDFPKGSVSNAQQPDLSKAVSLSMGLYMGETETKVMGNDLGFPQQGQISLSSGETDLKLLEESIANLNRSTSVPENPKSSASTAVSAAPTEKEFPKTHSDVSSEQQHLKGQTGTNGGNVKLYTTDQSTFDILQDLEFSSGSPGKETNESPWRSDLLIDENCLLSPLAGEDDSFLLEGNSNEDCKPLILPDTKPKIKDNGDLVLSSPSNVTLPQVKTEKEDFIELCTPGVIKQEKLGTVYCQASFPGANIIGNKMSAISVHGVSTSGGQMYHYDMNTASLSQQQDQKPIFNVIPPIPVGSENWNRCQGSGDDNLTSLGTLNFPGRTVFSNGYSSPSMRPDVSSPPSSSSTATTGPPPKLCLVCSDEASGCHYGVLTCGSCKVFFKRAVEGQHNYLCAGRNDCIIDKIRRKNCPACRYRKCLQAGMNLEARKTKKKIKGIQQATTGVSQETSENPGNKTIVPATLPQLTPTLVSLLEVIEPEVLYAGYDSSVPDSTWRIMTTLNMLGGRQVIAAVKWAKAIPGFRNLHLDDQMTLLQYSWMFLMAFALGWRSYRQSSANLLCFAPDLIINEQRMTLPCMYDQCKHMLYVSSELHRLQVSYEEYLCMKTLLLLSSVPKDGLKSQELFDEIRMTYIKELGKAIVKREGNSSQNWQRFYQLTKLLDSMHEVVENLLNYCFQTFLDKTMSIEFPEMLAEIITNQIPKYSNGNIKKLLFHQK

[2] = molecular target: Glucocorticoid receptor (Homo sapiens) (UniProt P04150); assay: GR-EFC Redistribution (AID 451; calls by dose curve; also: potency is read from the fitted curve at half-maximal effect); conditions: CHO-K1 GR-EFC translocation, beta-gal luminescence, 2 h
Procedure, shortened: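 Translocation of GR-ED fusion to nuclear EA restores b-gal, read by luminescence after 1 h room-temperature detection. Engineered CHO-K1 biosensor cells, 1,000/well, exposed 2 h at 37 C to titrations up to 46 uM final.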

[3] = molecular target: Mitogen-activated protein kinase 10 (Mus musculus) (UniProt Q61831); assay: JNK3 AlphaScreen Assay (AID 530; active = well fitted curve in either direction with a large enough effect, not every such curve was filed as active;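 also: kinase came from lysate of stimulated human HepG2 cells; signal reports phosphorylation of biotinylated GST-cJun 1-79 at Ser73 with 10 µM ATP; % is scaled to controls: 0 for no effect and ±100 for the full control effect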)
Procedure, shortened: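 Room-temperature AlphaScreen kinase assay; pre-activated HepG2 lysate as JNK3 source, biotin-GST-cJun(1-79) substrate, 10 uM ATP, compound 15 min preincubation.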

[4] = Cell Viability - BJ (AID 421; calls by dose curve;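 also: potency is read from the fitted curve at half-maximal effect; cells exposed to compound for 40 hours at 37 °C before readout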); conditions: BJ fibroblast viability, qHTS
Procedure, shortened: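 Luminescent ATP signal (CellTiter-Glo, 20 min at room temperature) served as the read-out of viable BJ cells after 40 hours of compound treatment. Responses were scaled between DMSO and 100 uM tamoxifen, and AC50 values were obtained by Hill modeling.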

[5] = Cell Viability - Jurkat (AID 426;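 active = dose-dependent loss of cell ATP signal giving a full or clear fitted curve, ranked by lower potency value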;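 also: potency is read from the fitted curve at half-maximal effect; cells exposed to compound for 40 hours at 37 °C before ATP read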); conditions: qHTS
Procedure, shortened: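 Seed 5000 Jurkat E6-1 cells/well; add compound; incubate 40 hr at 37 °C; add CellTiter-Glo; wait 20 min at room temperature; read luminescence. Fit concentration-response with Hill equation for AC50.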

[6] = Cell Viability - HepG2 (AID 433; calls by dose curve;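 also: potency is read from the fitted curve at half-maximal effect; potency for ATP loss meaning cytotoxicity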); conditions: qHTS
Procedure, shortened: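 Read-out is luciferase-based quantitation of cellular ATP as a measure of viable HepG2 cells after 40 h treatment at 37 °C. Signal decrease is scaled between DMSO-only and 100 uM tamoxifen controls, with AC50 fitted by the Hill equation.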

[7] = Cell Viability - MRC5 (AID 434; calls by dose curve;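 also: potency is read from the fitted curve at half-maximal effect; cells exposed to compound for 40 hours at 37 °C; potency reflects cytotoxicity seen as loss of intracellular ATP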); conditions: MRC5 lung fibroblast viability, qHTS
Procedure, shortened: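 qHTS cytotoxicity in human lung fibroblast MRC5 cells; 40 hr treatment, 37 °C; cellular ATP by luciferase luminescence; DMSO = 0%, 100 uM tamoxifen = 100% inhibition; Hill-fit AC50.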

[8] = Cell Viability - SK-N-SH (AID 435; calls by dose curve;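 also: potency is read from the fitted curve at half-maximal effect; compound exposure lasted 40 h at 37 °C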); conditions: SK-N-SH neuroblastoma cell viability qHTS
Procedure, shortened: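 Luminescent ATP signal served as the viability read-out after 40 hours of compound treatment of human neuroblastoma SK-N-SH cells. Concentration-response data, scaled between DMSO and 100 uM tamoxifen, gave AC50 values by standard Hill modeling.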

[9] = Cell Viability - N2a (AID 540);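 also: cells exposed to compound for 40 h at 37 °C; plate controls were DMSO alone for no effect and tamoxifen control for full effect; nearly all actives have a fitted effect of over 45% in size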
Procedure, shortened: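 First, 1500 N2a cells per well incubate 5 hr at 37 °C; next, compounds are added and incubated 40 hr at 37 °C; finally CellTiter-Glo is added and luminescence read after 20 min, with AC50 derived by Hill modeling.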

[10] = Cell Viability - HUV-EC-C (AID 542); also: % is scaled to controls: 0 for no effect and ±100 for the full control effect; nearly all actives have a fitted effect of over 35% in size
Procedure, shortened: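 Decrease in cellular ATP, quantified by luciferase luminescence, reflects toxicity in normal human vascular endothelial HUV-EC-C cells given compound for 40 hr in complete culture medium. Values are AC50s from concentration-response curves.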

[11] = Cell Viability - Renal Proximal Tubule (AID 545);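 also: 0% = DMSO only and -100% = 100 µM tamoxifen; nearly all actives have a fitted effect of over 40% in size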
Procedure, shortened: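 Luminescent ATP signal (CellTiter-Glo) served as the viability read-out after 40 hr compound exposure of freshly isolated rat proximal tubule cells at 37 °C. Concentration-dependent ATP loss was fitted with the Hill equation to give AC50.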

[12] = Cell Viability - Hek293 (AID 427;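 active = compounds whose dose-response curve shows a full or clear partial loss of cell viability, called from curve shape rather than a numeric limit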;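 also: potency is read from the fitted curve at half-maximal effect; cells exposed to compound for 40 hours at 37 °C before reading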); conditions: qHTS
Procedure, shortened: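 Luminescent ATP read-out (CellTiter-Glo, 20 min RT) after 40 hr compound exposure at 37 °C in complete medium. Signal normalized to DMSO (basal) and 100 uM tamoxifen (100% inhibition); concentration-response fitted with the standard Hill equation to give AC50.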

[13] = Cell Viability - NIH 3T3 (AID 541); conditions: NIH 3T3 cell viability, qHTS; at 92.2 µM (top of the series);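 also: plate controls were DMSO alone for no effect and tamoxifen positive control for full effect; nearly all actives have a fitted effect of over 25% in size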
Procedure, shortened: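 AC50 values reflect concentration-dependent loss of intracellular ATP in NIH 3T3 cells after 40 hr treatment in complete culture medium, quantified by luciferase-based luminescence.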

[14] = Cell Viability - H-4-II-E (AID 543); also: % is scaled to controls: 0 for no effect and ±100 for the full control effect; nearly all actives have a fitted effect of over 35% in size
Procedure, shortened: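 Here, cytotoxicity is measured in the rat hepatoma line H-4-II-E as loss of intracellular ATP after 40 hr compound treatment, detected by luciferase luminescence.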

[15] = Cell Viability - SH-SY5Y (AID 544); also: nearly all actives have a fitted effect of over 55% in size; also: potency is read from the fitted curve at half-maximal effect
Procedure, shortened: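 Cytotoxicity is scored as a concentration-dependent fall in intracellular ATP in human SH-SY5Y cells treated 40 hr in complete culture medium. Potency is expressed as AC50 from a Hill equation fit.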

[16] = Cell Viability - Mesenchymal (AID 546);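 also: cells exposed to compound for 40 hours before reading; 0% = DMSO only and -100% = 100 µM tamoxifen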
Procedure, shortened: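 AC50 values reflect the drop in intracellular ATP in a human kidney mesenchymal line derived from normal glomeruli. Treatment lasts 40 hr at 37 °C in complete medium, and the signal comes from CellTiter-Glo luminescence.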

[17] = AP1 Signaling Pathway (AID 357; active = well fitted curve in either direction with a large enough effect, not every such curve was filed as active;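 also: ME-180 reporter cells stimulated with EGF at its EC50 level; % is scaled to controls: 0 for no effect and ±100 for the full control effect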)
Procedure, shortened: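 In this screen, ME-180 cells in Opti-MEM with 0.5% dialyzed FBS received EC50 EGF and compound titrations for 5 h. AP-1 reporter beta-lactamase was detected via CCF4 ratio, giving AC50 for positive and negative modulators.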

[18] = molecular target: Cytochrome P450 1A2 (Homo sapiens) (UniProt P05177); assay: p450-cyp1a2 (AID 410; calls by dose curve; also: potency is read from the fitted curve at half-maximal effect;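 as to activity change, negative = inhibition: -100% = full effect of reference inhibitor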)
Sequence of Cytochrome P450 1A2 (Homo sapiens) (P05177 whole entry, looked up): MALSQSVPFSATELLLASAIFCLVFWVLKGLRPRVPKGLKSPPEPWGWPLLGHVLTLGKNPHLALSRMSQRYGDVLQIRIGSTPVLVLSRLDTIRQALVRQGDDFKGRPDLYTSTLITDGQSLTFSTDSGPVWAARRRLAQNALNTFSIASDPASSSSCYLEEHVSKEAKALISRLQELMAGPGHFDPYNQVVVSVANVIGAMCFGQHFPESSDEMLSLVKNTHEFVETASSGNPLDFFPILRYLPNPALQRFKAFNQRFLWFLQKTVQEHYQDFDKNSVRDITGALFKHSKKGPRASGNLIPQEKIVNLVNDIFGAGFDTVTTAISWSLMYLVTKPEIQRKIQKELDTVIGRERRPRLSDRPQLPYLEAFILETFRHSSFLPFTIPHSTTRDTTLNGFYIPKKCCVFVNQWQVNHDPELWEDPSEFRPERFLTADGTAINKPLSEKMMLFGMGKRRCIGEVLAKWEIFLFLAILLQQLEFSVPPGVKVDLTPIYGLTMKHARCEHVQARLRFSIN
Procedure, shortened: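 Inhibition was calculated relative to 57 uM furafylline (full inhibition). The reaction used human CYP1A2 at 20nM with Luciferin-ME at its Km, 100uM, driven by an NADPH-regenerating system for 60 min at room temperature.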

[19] = NFAT Signaling Pathway (AID 444; active = well fitted curve in either direction with a large enough effect, not every such curve was filed as active;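 also: carbachol stimulus at about its EC50 of 1 µM final; % is scaled to controls: 0 for no effect and ±100 for the full control effect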); conditions: Jurkat NFAT-bla M1, carbachol, beta-lactamase ratio, 5 h
Procedure, shortened: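 Read-out: CCF4 FRET ratio (460 nm/530 nm) after 1 h RT dye loading, used for %activity and AC50 from titration series. Cells: Jurkat NFAT-β-lactamase/M1 line, treated with compound plus 1 uM carbachol for 5 h, 37 °C.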

[20] = Stat Signaling Pathway (AID 446; active = well fitted curve in either direction with a large enough effect, not every such curve was filed as active;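 also: ME-180 cervical cancer cells given 40 pM IL-6 alongside compound; SIE-controlled beta-lactamase reporter measured as 460/530 nm FRET emission ratio; % is scaled to controls: 0 for no effect and ±100 for the full control effect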)
Procedure, shortened: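 ME-180 SIE-bla cells; overnight plating; cpd + IL-6 40 pM, 5 h, 37 C; LiveBLAzer 2.5 h RT; 460/530 nm emission ratio. Normalized to 300 pM IL-6 and 125 nM JAK inhibitor controls.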

C=CCN1C[C@H](C)N([C@H](c2ccc(C(=O)N(CC)CC)cc2)c2cccc(OC)c2)C[C@H]1C
inactive: Potency [1] > 46 µM | Potency [2] > 46 µM | outcome [3]

CN1C[C@H](C(=O)N[C@]2(C)O[C@@]3(O)[C@@H]4CCCN4C(=O)[C@H](Cc4ccccc4)N3C2=O)C=C2c3cccc4[nH]cc(c34)C[C@H]21
active: Potency [5] 56.2 µM
inactive: Potency [4] > 92 µM | Potency [6] > 92 µM | Potency [7] > 92 µM | Potency [8] > 92 µM | outcome [3] | outcome [9] | Potency [10] | outcome [11]

CCOC(=O)CC(SP(=S)(OC)OC)C(=O)OCC (stereo not drawn)
inactive: Potency [4] > 92 µM | Potency [5] > 92 µM | Potency [12] > 92 µM | Potency [6] > 92 µM | Potency [7] > 92 µM | outcome [3] | outcome [9] | activity change, negative = cytotoxicity [13] -25.9% | Potency [10] | Potency [14] | outcome [11] | outcome [16]
active: Potency [15] 12.6 µM

O=C(O)CCCc1ccc(N(CCCl)CCCl)cc1
active: Potency [5] 22.8 µM | Potency [12] 18.6 µM | Potency [15] 3.16 µM
inactive: outcome [17] | Potency [18] | Potency [6] > 92 µM | activity change, negative = inhibition ([19]; at 17.2 µM (top of the series)) -26.3% | activity change, negative = inhibition ([19]; at 38 µM (top of the series)) -2.19% | outcome [20] | outcome [3] | outcome [9] | Potency [10] | outcome [11] | outcome [16]

CC(NC(C)(C)C)C(=O)c1cccc(Cl)c1 (stereo not drawn)
inactive: outcome [17] | activity change, negative = inhibition ([19]; at 17.2 µM (top of the series)) -27.5% | outcome [20] | Potency [1] > 20.6 µM

Clc1cccc(SC2CCNCC2)n1
inactive: outcome [3]

Oc1ccc(Cl)cc1
inactive: Potency [4] > 92 µM | Potency [5] > 92 µM | Potency [12] > 92 µM | Potency [6] > 92 µM | Potency [7] > 92 µM | Potency [8] > 92 µM | outcome [3] | outcome [9] | activity change, negative = cytotoxicity [13] 5.07% | Potency [10] | Potency [14] | Potency [15] | outcome [11] | outcome [16]

O=C(CCCN1CCC2(CC1)C(=O)NCN2c1ccccc1)c1ccc(F)cc1
inactive: outcome [17] | activity change, negative = inhibition ([19]; at 17.2 µM (top of the series)) -4.55% | activity change, negative = inhibition ([19]; at 38 µM (top of the series)) 10.5% | Potency [1] > 46 µM and > 20.6 µM | Potency [2] > 46 µM and > 20.6 µM | outcome [3]
inactive and 25.1 µM (active): Potency [18]

Cc1ncsc1CCCl
inactive: Potency [1] > 46 µM | Potency [2] > 46 µM | outcome [3]
active: Potency [18] 31.6 µM

CC(C)NC(C)C
inactive: Potency [4] > 92 µM | Potency [5] > 92 µM | Potency [12] > 92 µM | Potency [6] > 92 µM | Potency [7] > 92 µM | Potency [8] > 92 µM | outcome [3] | outcome [9] | activity change, negative = cytotoxicity [13] -15.2% | Potency [10] | Potency [14] | Potency [15] | outcome [11] | outcome [16]
